Measurements reported in PubChem BioAssay.
Activity calls are given as the source filed them.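 Rule for the calls, unless noted: active = compound that reduces growth-factor-driven endothelial tube area in a mixed cell culture, no cutoff stated; inactive = the rest.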

Columns and labels:
[1] = stimulators of nuclear beta-catenin in C2C12, primary screen, imaging, WNT3A-conditioned medium, mouse C2C12, NPC library (AID 1117326; in the data active = nuclear beta-catenin stimulation mostly above about 4.2%, no sharp cut-off; inactive = mostly below about 10%; note: reference of the scale not given here); conditions: stronger effect = higher value
[2] = stimulators of insulin release from INS-1E, primary screen, cell-based, 5 mM glucose, NPC library (AID 1117329;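 active = compound raises insulin release from rat beta cells at 5 mM glucose, no numeric limit stated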; note: reference of the scale not given here); conditions: rat INS-1E insulin secretion, at 10 µM, stronger effect = higher value
[3] = growth inhibition of GSK3B-pretreated HCT116 cells – cell-based, CellTiter-Glo, 0.2 to 20 µM (AID 1117336;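 active = compounds lowering colon cancer cell viability after pretreatment blocking the GSK3B kinase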); conditions: HCT116 viability after GSK3B inhibitor, at 20 µM, stronger effect = higher value
[4] = inhibition of endothelial tube formation, primary screen, imaging, VEGF stimulated, CD31 staining, tube area, NPC library (AID 1117340); conditions: VEGF-stimulated ADSC/ECFC co-culture, at 10 µM, stronger effect = higher value
[5] = glucagon-like peptide 1 release enhancers, primary assay, NCI-H716 cell line, NPC library (AID 1117341;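 active = compound raises GLP1 secretion from the human gut endocrine cells, with no numeric limit stated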; note: reference of the scale not given here); conditions: NCI-H716 cells, at 10 µM, stronger effect = higher value
[6] = HCT116 colon cancer cell growth inhibition, primary screen, CellTiter-Glo luminescence, NPC library (AID 1117342;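 active = compounds that lower survival of HCT116 colon cancer cells in the luminescence readout, no numeric limit stated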); conditions: at 20 µM (top of the series)
[7] = CellTiter-Glo luminescent readout of SW480 viability loss, NPC library primary (AID 1117343;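 active = compounds that lower viability of the colon cancer cells in the luminescence readout, with no numeric limit stated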); conditions: CellTiter-Glo luminescence; at 20 µM (top of the series)
[8] = decreased DLD-1 cellular survival, CellTiter-Glo luminescent readout, NPC compound collection, primary HTS (AID 1117346;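 active = compounds that lower survival of DLD-1 colon cancer cells in the luminescence readout, no cutoff given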); conditions: DLD-1 viability, CellTiter-Glo luminescence; at 20 µM (top of the series)
[9] = biological target: 6-phosphogluconate dehydrogenase, decarboxylating (Homo sapiens) (UniProt P52209); assay: 6PGD enzyme inhibitors, primary screen, biochemical, human, recombinant enzyme, NADPH absorbance (AID 1159550;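 active = at least 20% inhibition of 6-phosphogluconate dehydrogenase activity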); conditions: recombinant 6PGD, NADPH absorbance 341 nm; at 10 µM; stronger effect = higher value
Chain of 6-phosphogluconate dehydrogenase, decarboxylating (Homo sapiens) (P52209 whole entry, looked up): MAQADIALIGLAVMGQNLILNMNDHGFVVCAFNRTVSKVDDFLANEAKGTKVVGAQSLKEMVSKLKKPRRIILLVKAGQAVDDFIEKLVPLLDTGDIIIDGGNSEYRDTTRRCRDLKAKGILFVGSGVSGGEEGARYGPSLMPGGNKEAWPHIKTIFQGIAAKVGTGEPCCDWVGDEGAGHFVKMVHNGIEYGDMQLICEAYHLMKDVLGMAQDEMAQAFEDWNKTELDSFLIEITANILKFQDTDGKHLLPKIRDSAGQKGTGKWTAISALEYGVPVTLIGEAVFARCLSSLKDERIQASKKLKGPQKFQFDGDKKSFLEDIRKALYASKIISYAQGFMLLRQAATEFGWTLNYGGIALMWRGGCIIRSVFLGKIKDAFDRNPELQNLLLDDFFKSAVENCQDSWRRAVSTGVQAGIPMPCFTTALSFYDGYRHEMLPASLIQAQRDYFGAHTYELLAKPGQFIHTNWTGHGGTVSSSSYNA

Compound | nuclear beta-catenin stimulation ([1]; at 10 µM) | nuclear beta-catenin stimulation ([1]; stimulation, at 2 µM) [%] | insulin secretion stimulation [2] | viability decrease [3] | tube area decrease [4] | GLP1 secretion stimulation [5] | inhibition of viability [6] | viability decrease (inhibition) [7] | viability decrease (inhibition) [8] | inhibition [9]
NC(=O)N/N=C/c1ccc([N+](=O)[O-])o1 | 7.6% (inactive) | 2 | -0.4% (inactive) | 45.2% (inactive) | -17% (inactive) | -2.5% (inactive) | 45.3% (inactive) | 68.8% (active) | -6.7% (inactive) | 5.85% (inactive)
CC1=CC(=O)c2ccccc2C1=O | 25% (inactive) | 0.1 | -1.3% (inactive) | 72.6% (active) | 26.3% (inactive) | -6% (inactive) | 37.5% (inactive) | 122% (active) | 103% (active) | 12.5% (inactive)
Cn1c(=O)c2c(ncn2CC(O)CO)n(C)c1=O (stereo not given) | -0.1% (inactive) | 0.8 | 1.1% (inactive) | -2.9% (inactive) | -11.6% (inactive) | -0.3% (inactive) | 7.4% (inactive) | 12.3% (inactive) | 5.3% (inactive) | -4.2% (inactive)
CC1=NN(c2ccccc2)C(=O)C1 | 0.5% (inactive) | 0.8 | -2.2% (inactive) | 10.2% (inactive) | 6.7% (inactive) | 3.5% (inactive) | 2.1% (inactive) | 33.2% (inactive) | 12.2% (inactive) | 13.6% (inactive)
CCN(CC)CCOC(=O)C(c1ccccc1)c1ccccc1 | 0.8% (inactive) | -1.4 | 13.6% (inactive) | -6.6% (inactive) | 17.8% (inactive) | 0.6% (inactive) | 8.4% (inactive) | -5.9% (inactive) | 5.6% (inactive) | -7.73% (inactive)
CCCCCCCCNC(C)C(O)c1ccc(SC(C)C)cc1 (stereo not given) | -5.4% (inactive) | 1.4 | -0.1% (inactive) | 101% (active) | 45.2% (active) | 38.4% (active) | 102% (active) | 142% (active) | 103% (active) | 12% (inactive)
Cc1ccc(S(=O)(=O)NC(=O)NN2CC3CCCC3C2)cc1 (stereo not given) | 0.7% (inactive) | 1.2 | 42.6% (active) | -5.85% (inactive) | -26.1% (inactive) | 0.8% (inactive) | -22.6% (inactive) | 22.3% (inactive) | -0.5% (inactive) | 2.59% (inactive)
Nc1c(Br)cc(Br)cc1CNC1CCC(O)CC1 (stereo not given) | 1.6% (inactive) | 0.3 | 4.7% (inactive) | 33.6% (inactive) | 20.4% (inactive) | -1.7% (inactive) | 34.3% (inactive) | 11.2% (inactive) | 14% (inactive) | -12.9% (inactive)
COc1ccc2c(c1)c(CC(=O)OCC(=O)O)c(C)n2C(=O)c1ccc(Cl)cc1 | 1.8% (inactive) | 0.4 | 2.2% (inactive) | 4.9% (inactive) | -5.2% (inactive) | -2.5% (inactive) | 12.8% (inactive) | 33.3% (inactive) | 0.1% (inactive) | -4.54% (inactive)
CC1(C)S[C@@H]2[C@H](NC(=O)[C@H](N)c3ccccc3)C(=O)N2[C@H]1C(=O)O | -0.1% (inactive) | -0.4 | -0.2% (inactive) | -19% (inactive) | 16.3% (inactive) | 1.2% (inactive) | -2.8% (inactive) | -8.7% (inactive) | -9.6% (inactive) | 9.14% (inactive)
NS(=O)(=O)c1cc2c(cc1Cl)NC(C(Cl)Cl)NS2(=O)=O (stereo not given) | -0.1% (inactive) | -0.1 | 1.15% (inactive) | 13.9% (inactive) | -20.1% (inactive) | 0.9% (inactive) | -37.1% (inactive) | -6.6% (inactive) | 6.3% (inactive) | 17.4% (inactive)
CCCc1ncc(C[n+]2ccccc2C)c(N)n1 | -1.3% (inactive) | -2 | 0.95% (inactive) | -5.4% (inactive) | 6.7% (inactive) | 0.7% (inactive) | -12.5% (inactive) | -33.4% (inactive) | -13.4% (inactive) | -3.15% (inactive)
Cc1ccccc1OCC(O)CO (stereo not given) | 0.8% (inactive) | 2.4 | -1.2% (inactive) | -10.2% (inactive) | -4.1% (inactive) | -0.8% (inactive) | -20.4% (inactive) | 0.7% (inactive) | -25.4% (inactive) | 7.3% (inactive)
CCN(CC)C(=O)N1CCN(C)CC1 | -0.1% (inactive) | 0.2 | -1.8% (inactive) | -3.6% (inactive) | -3.8% (inactive) | 4.4% (inactive) | 5.3% (inactive) | 53.1% (active) | -2.05% (inactive) | 10.8% (inactive)
O=c1cc(CO)occ1O | 2.6% (inactive) | 0.4 | -1.3% (inactive) | -8.3% (inactive) | -7.1% (inactive) | 1.9% (inactive) | -7% (inactive) | 38.7% (inactive) | 10.8% (inactive) | 6.93% (inactive)
